# Test results as given in ChEMBL document CHEMBL1961873, “Compounds: GSK PKIS; Assays: Nanosyn kinase panel” (2012).
# How the values were obtained:
# [1] = target: RAC-alpha serine/threonine-protein kinase (Homo sapiens) (UniProt P31749); settings: at 0.1 µM
# [2] = target: RAC-alpha serine/threonine-protein kinase (Homo sapiens) (UniProt P31749); settings: at 1 µM
# [3] = target: RAC-beta serine/threonine-protein kinase (Homo sapiens) (UniProt P31751); settings: at 0.1 µM
# [4] = target: RAC-beta serine/threonine-protein kinase (Homo sapiens) (UniProt P31751); settings: at 1 µM
# [5] = target: RAC-gamma serine/threonine-protein kinase (Homo sapiens) (UniProt Q9Y243); settings: at 0.1 µM
# [6] = target: RAC-gamma serine/threonine-protein kinase (Homo sapiens) (UniProt Q9Y243); settings: at 1 µM
# [7] = target: G protein-coupled receptor kinase 6 (Homo sapiens) (UniProt P43250); settings: at 0.1 µM
# [8] = target: G protein-coupled receptor kinase 6 (Homo sapiens) (UniProt P43250); settings: at 1 µM
# [9] = target: T1, Rhodopsin kinase GRK7 (Homo sapiens) (UniProt Q8WTQ7); settings: at 0.1 µM
# T1 sequence (whole entry): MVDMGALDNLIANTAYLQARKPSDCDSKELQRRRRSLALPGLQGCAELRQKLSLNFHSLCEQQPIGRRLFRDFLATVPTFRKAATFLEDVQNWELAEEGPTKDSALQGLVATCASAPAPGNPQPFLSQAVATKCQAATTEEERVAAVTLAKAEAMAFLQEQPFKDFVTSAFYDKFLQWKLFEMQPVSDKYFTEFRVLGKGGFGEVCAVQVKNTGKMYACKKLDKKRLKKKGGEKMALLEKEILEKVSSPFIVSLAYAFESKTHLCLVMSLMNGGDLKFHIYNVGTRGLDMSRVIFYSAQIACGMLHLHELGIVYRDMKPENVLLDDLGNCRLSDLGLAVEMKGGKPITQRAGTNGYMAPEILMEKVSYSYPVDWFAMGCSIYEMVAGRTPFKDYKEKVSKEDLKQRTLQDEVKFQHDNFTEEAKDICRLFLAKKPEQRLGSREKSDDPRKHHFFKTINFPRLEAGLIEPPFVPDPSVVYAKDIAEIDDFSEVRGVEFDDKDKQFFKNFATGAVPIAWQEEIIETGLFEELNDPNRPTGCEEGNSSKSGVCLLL
# [10] = target: T1, Rhodopsin kinase GRK7 (Homo sapiens); settings: at 1 µM
# [11] = target: Serine/threonine-protein kinase MRCK alpha (Homo sapiens) (UniProt Q5VT25); settings: at 0.1 µM
# Serine/threonine-protein kinase MRCK alpha (Homo sapiens), sequence (Q5VT25 whole entry): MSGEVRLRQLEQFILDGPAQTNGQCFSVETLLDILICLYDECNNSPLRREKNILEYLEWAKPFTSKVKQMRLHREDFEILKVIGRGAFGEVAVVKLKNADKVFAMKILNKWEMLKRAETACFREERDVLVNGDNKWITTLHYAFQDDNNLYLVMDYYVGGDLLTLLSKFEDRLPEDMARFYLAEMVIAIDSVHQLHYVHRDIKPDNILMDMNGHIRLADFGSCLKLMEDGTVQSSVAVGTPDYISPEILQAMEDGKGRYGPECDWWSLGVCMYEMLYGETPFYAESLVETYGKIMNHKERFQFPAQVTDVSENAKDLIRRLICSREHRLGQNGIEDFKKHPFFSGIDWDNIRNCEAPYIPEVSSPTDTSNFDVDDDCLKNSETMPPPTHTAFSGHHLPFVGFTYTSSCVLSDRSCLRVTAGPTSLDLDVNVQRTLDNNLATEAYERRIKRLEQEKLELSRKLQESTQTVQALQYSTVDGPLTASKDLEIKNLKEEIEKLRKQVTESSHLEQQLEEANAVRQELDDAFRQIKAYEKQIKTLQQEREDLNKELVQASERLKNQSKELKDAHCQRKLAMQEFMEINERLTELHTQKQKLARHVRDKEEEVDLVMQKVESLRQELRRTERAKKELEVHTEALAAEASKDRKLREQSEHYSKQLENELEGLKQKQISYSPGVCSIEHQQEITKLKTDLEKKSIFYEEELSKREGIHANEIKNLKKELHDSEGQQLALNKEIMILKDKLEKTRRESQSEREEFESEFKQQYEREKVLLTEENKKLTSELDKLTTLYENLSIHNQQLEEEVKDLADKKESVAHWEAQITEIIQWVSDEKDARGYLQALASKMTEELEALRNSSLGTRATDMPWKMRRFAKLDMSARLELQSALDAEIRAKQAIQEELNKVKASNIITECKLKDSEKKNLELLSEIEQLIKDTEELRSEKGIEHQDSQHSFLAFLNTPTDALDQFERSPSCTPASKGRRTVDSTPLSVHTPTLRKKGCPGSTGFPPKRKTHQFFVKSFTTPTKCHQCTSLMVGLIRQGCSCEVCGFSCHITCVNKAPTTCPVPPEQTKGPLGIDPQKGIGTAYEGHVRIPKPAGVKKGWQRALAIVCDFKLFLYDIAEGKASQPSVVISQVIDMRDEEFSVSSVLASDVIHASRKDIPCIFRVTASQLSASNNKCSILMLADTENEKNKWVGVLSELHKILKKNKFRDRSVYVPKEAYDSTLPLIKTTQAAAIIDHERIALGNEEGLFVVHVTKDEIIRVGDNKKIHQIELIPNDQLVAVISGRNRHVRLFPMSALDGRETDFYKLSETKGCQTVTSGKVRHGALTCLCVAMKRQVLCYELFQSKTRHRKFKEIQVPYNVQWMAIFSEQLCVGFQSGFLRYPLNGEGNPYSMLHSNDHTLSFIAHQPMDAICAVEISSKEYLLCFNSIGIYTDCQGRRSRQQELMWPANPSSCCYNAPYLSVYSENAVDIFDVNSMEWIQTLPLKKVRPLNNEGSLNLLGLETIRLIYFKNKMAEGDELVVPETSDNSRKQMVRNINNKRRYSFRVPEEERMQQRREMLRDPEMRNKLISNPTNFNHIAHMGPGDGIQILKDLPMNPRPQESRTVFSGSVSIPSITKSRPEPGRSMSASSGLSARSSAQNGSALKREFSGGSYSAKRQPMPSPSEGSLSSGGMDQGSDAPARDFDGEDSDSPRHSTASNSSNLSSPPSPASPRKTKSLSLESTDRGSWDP
# [12] = target: Serine/threonine-protein kinase MRCK alpha (Homo sapiens) (UniProt Q5VT25); settings: at 1 µM
# [13] = target: Serine/threonine-protein kinase MRCK beta (Homo sapiens) (UniProt Q9Y5S2); settings: at 0.1 µM
# Serine/threonine-protein kinase MRCK beta (Homo sapiens), sequence (Q9Y5S2 whole entry): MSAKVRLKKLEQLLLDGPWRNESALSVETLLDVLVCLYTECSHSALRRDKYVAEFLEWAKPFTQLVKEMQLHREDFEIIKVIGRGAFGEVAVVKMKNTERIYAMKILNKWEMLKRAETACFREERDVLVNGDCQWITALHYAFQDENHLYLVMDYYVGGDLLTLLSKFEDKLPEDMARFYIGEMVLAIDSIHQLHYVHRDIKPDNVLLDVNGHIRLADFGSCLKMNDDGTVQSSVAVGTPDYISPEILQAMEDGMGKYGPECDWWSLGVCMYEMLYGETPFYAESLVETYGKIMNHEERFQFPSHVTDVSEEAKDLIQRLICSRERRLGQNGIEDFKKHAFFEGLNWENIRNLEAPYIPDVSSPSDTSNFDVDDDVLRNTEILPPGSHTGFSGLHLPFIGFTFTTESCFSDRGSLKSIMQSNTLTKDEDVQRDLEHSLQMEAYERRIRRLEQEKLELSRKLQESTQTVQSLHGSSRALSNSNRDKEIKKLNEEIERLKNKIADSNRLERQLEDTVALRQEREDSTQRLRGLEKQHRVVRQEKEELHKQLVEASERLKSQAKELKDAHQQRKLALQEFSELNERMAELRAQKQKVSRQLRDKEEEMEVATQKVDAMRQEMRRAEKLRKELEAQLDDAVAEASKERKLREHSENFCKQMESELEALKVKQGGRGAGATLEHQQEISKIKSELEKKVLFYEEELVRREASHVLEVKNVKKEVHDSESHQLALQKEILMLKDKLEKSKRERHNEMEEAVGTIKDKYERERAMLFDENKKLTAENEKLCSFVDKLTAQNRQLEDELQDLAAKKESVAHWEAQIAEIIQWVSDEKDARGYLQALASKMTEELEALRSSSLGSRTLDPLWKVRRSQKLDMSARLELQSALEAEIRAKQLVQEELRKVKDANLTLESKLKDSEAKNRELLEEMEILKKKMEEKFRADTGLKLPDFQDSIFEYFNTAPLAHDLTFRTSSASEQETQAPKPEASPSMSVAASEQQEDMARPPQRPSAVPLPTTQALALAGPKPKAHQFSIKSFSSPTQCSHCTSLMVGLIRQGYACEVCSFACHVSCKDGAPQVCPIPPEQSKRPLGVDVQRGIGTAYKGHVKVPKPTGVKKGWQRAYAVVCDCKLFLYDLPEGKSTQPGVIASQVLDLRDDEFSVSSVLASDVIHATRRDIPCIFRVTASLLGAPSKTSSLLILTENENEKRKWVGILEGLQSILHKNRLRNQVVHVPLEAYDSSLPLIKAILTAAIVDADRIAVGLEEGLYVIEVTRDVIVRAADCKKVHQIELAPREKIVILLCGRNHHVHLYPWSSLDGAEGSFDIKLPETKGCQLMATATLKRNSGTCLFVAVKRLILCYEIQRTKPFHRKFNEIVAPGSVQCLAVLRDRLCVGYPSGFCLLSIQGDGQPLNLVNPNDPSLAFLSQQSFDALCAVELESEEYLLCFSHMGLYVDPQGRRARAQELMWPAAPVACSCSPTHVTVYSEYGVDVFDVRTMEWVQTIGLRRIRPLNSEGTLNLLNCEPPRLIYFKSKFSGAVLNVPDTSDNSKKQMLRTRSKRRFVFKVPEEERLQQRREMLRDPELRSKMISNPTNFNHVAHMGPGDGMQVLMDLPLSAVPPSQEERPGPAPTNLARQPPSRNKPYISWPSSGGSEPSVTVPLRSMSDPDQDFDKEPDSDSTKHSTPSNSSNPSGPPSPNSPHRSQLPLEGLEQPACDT
# [14] = target: Serine/threonine-protein kinase MRCK beta (Homo sapiens) (UniProt Q9Y5S2); settings: at 1 µM
# [15] = target: Ribosomal protein S6 kinase alpha-5 (Homo sapiens) (UniProt O75582); settings: at 0.1 µM
# [16] = target: Ribosomal protein S6 kinase alpha-5 (Homo sapiens) (UniProt O75582); settings: at 1 µM
# [17] = target: Ribosomal protein S6 kinase alpha-4 (Homo sapiens) (UniProt O75676); settings: at 0.1 µM
# Ribosomal protein S6 kinase alpha-4 (Homo sapiens), sequence (O75676 whole entry, looked up): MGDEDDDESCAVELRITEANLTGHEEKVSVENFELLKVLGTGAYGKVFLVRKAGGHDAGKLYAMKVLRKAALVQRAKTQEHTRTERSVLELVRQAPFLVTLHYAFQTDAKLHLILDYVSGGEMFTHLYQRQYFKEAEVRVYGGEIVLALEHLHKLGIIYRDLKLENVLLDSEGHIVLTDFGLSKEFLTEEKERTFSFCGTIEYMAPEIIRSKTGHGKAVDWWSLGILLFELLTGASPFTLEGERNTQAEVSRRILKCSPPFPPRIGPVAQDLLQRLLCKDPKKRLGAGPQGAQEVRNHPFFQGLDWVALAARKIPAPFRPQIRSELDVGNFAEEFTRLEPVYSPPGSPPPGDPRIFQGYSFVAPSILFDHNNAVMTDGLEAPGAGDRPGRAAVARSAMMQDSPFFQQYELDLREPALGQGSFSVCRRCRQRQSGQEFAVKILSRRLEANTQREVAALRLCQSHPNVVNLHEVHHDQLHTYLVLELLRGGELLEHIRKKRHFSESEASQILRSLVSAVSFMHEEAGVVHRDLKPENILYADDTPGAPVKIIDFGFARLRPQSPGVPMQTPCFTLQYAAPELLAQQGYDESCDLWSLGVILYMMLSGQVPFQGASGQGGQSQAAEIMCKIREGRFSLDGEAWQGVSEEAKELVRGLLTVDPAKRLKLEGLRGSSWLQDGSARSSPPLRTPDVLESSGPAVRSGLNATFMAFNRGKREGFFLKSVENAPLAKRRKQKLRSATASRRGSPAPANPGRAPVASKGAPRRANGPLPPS
# [18] = target: Ribosomal protein S6 kinase alpha-4 (Homo sapiens) (UniProt O75676); settings: at 1 µM
# [19] = target: Ribosomal protein S6 kinase beta-1 (Homo sapiens) (UniProt P23443); settings: at 0.1 µM
# [20] = target: Ribosomal protein S6 kinase beta-1 (Homo sapiens) (UniProt P23443); settings: at 1 µM
# RAC-alpha serine/threonine-protein kinase (Homo sapiens), sequence (P31749 whole entry): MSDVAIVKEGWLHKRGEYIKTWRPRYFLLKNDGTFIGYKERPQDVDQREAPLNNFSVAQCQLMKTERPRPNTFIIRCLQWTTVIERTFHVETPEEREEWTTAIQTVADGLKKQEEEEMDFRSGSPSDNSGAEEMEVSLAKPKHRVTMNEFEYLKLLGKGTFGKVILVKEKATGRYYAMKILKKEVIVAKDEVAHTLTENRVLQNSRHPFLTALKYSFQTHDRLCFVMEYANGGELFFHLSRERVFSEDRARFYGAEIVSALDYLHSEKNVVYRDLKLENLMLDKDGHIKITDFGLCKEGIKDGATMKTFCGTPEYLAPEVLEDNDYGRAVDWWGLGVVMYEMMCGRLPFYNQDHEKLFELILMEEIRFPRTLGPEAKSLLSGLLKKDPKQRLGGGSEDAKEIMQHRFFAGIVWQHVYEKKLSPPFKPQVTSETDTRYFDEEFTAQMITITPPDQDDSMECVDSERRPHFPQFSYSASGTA
Compound,inhibition [1],inhibition [2],inhibition [3],inhibition [4],inhibition [5],inhibition [6],inhibition [7],inhibition [8],inhibition [9],inhibition [10],inhibition [11],inhibition [12],inhibition [13],inhibition [14],inhibition [15],inhibition [16],inhibition [17],inhibition [18],inhibition [19],inhibition [20]
COc1cccc(-n2ncc3c(N/N=C/c4ccc(S(C)(=O)=O)cc4)ncnc32)c1,-3.17%,-2.91%,-3.17%,-2.73%,-8.29%,-3.66%,1.17%,-1.78%,-0.35%,0.56%,-0.29%,-0.45%,0.04%,0.16%,-1.19%,-0.55%,1.78%,2.04%,1.23%,5.85%
CN(C)c1cc2c(Nc3ccc4c(cnn4Cc4ccccc4)c3)ncnc2cn1,0.51%,0.62%,2.07%,1.16%,0.46%,1.23%,3.25%,3.36%,2.54%,3.15%,-0.16%,0.83%,1.04%,1.67%,3.83%,6.2%,2.42%,6.24%,2.01%,3.88%
Cc1nc(-c2ccccc2)n2nc(NCCCN3CCOCC3)ncc12,0.61%,0.11%,0.45%,2.03%,0.57%,4.13%,3.41%,0.49%,5.84%,2.44%,6.14%,2.64%,0.51%,0.04%,0.53%,1.08%,2.47%,3.6%,1.34%,2.24%
Cc1ccc2c(-c3ccnc(Nc4cccc(C(F)(F)F)c4)n3)c(-c3ccccc3)nn2n1,0.89%,1.19%,0.8%,2.31%,0.73%,4.19%,2.15%,2.48%,10.5%,3.2%,1.06%,5.98%,0.83%,1.46%,-3.38%,-4.64%,2.52%,3.99%,2.1%,2.71%
Cc1ccc2c(-c3ccnc(Nc4ccc5c(c4)OCCO5)n3)c(-c3ccc(C(F)(F)F)cc3)nn2n1,1.37%,1.23%,1.5%,1.65%,1.43%,-4.48%,0.55%,2.19%,5.75%,2.78%,-5.75%,-1.13%,0.19%,0.96%,-0.15%,-1.56%,0.87%,2.08%,0.35%,0.24%
NC(=O)c1sc(-n2cnc3ccccc32)cc1OCc1ccccc1Br,1.72%,1.07%,0.68%,3.59%,1.82%,4.09%,1.41%,3.01%,9.12%,4.5%,1.73%,4.94%,-1.16%,0.28%,8.61%,10%,2.12%,4.72%,1.52%,4.06%
Cc1cc(O)cc(C)c1/C=C/c1cncc(C(=O)N(C)C)c1,0.52%,0.6%,2.14%,0.78%,1.44%,1.3%,3.76%,0.05%,0%,-6.95%,0.02%,0.32%,0.83%,1.36%,2%,4.09%,1.39%,2.46%,0.39%,3.03%
COC(=O)c1cncc(/C=C/c2c(C)cc(O)cc2C)c1,1.01%,0.52%,1.09%,1.16%,1.47%,1.17%,7.47%,9.38%,3.31%,3.95%,-0.75%,4.85%,-0.09%,0.48%,3.93%,4.33%,2.57%,3.67%,1.37%,1.04%
Cc1ccc(O)cc1Nc1ccnc2ccc(S(C)(=O)=O)cc12,0.79%,0.22%,2.36%,1.9%,1.87%,4.72%,6.06%,7.8%,3.42%,9.64%,-0.59%,3.17%,-0.33%,1.42%,11.4%,9.44%,2.55%,3.94%,3.76%,2.87%
O=C1Nc2ccccc2/C1=C/Nc1ccc2[nH]c(=O)[nH]c2c1,0.44%,0.45%,1.75%,2.21%,1%,1.86%,8.17%,23.7%,4.17%,15.9%,-0.3%,1.93%,-0.63%,-1.04%,3.99%,5.92%,3.86%,16.6%,2.55%,11.1%
NC(=O)c1cccc(Nc2nccc(Nc3cccc(F)c3)n2)c1,0.22%,-0.29%,0.22%,0.58%,0.47%,3.46%,2.83%,0.77%,4.02%,2.39%,1.84%,0.87%,0.04%,1.43%,1.48%,0.2%,0.68%,1.21%,0.38%,1.99%
NS(=O)(=O)c1ccc(N/N=C2\C(=O)Nc3ccc(Cl)cc32)cc1,1.17%,1.19%,3.01%,2.43%,1.79%,1.82%,4.41%,8.19%,2.49%,2.98%,-0.18%,2.52%,0.03%,0.67%,-2.92%,-0.64%,2.66%,5.77%,1.75%,2.32%
Nc1nccc(-c2c(-c3ccc(F)cc3)ncn2CCCN2CCOCC2)n1,1.68%,1.55%,2.52%,0.79%,1.64%,3.69%,4.54%,5.62%,2.89%,8.32%,0.42%,1.54%,0.49%,1.1%,6.47%,6.81%,4.22%,3.46%,1.35%,1.45%
Cc1cc(-c2ccccn2)cc(C)c1/C=C/c1cncc(-c2nn[nH]n2)c1,1.14%,0.85%,0.53%,1.57%,2.14%,2.17%,5.67%,1.26%,9.3%,7.66%,2.46%,1.25%,0.75%,0.41%,3.34%,2.91%,0.46%,1.78%,0.44%,1.44%
